# Legend:
# Assay in all cases: DAPPL (digital affinity profiling via proximity ligation, sequencing); 10 mM Tris-HCl pH 7.5, 50 mM NaCl, 1 mM DTT, 4% glycerol, room temperature, 30 min; GST-TFs on glutathione beads, 16-mer random dsDNA library, 0.1% formaldehyde crosslink after washing; high values mean tight binding
# [1] = target: T1, FEV (Homo sapiens, UniProt Q99581 1-238); settings: protein: recombinant; tags: N-terminal GST; dsDNA, one strand shown
# T1 sequence: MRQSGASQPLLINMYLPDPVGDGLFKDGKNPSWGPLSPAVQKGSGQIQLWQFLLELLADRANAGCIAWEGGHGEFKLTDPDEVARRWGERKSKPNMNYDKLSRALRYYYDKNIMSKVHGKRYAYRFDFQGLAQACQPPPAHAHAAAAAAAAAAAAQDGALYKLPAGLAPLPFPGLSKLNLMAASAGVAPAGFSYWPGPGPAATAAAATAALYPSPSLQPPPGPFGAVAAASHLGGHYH
# In short: (§1)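 Binding signal is given per hexamer as its read frequency for a factor divided by its frequency in the tag-only sample. GST-fused human transcription factors were expressed in yeast, captured on glutathione beads, barcoded with DNA and pooled with that sample, then incubated with 200 nmole of a 16-mer random double-stranded DNA library in Tris/NaCl/DTT/glycerol buffer for 30 min at room temperature. The pools were then washed, crosslinked, proximity-ligated, amplified by PCR and sequenced on an Illumina NextSeq500.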
# [2] = target: ETV5 (Homo sapiens, UniProt P41161 1-510); settings: protein: recombinant; tags: N-terminal GST; dsDNA, one strand shown
# Chain of ETV5 (P41161 whole entry): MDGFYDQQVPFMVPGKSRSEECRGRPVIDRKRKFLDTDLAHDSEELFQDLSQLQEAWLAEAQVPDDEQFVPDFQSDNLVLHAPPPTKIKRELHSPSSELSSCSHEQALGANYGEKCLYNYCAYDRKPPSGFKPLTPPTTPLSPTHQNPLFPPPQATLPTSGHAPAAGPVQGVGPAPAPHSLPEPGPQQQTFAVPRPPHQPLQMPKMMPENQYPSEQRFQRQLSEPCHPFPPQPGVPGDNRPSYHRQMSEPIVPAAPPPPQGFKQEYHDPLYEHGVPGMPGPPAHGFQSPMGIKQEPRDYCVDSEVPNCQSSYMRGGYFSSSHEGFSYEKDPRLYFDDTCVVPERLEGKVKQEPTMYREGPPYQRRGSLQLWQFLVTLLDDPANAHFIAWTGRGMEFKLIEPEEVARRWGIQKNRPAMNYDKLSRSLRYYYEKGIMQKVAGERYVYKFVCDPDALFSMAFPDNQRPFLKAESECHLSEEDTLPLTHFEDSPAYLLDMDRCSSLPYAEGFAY
# In short: as §1
# [3] = target: HSF1 (Homo sapiens, UniProt Q00613 1-529); settings: protein: recombinant; tags: N-terminal GST; chain copies: 3; dsDNA, one strand shown
# Chain of HSF1 (Q00613 whole entry): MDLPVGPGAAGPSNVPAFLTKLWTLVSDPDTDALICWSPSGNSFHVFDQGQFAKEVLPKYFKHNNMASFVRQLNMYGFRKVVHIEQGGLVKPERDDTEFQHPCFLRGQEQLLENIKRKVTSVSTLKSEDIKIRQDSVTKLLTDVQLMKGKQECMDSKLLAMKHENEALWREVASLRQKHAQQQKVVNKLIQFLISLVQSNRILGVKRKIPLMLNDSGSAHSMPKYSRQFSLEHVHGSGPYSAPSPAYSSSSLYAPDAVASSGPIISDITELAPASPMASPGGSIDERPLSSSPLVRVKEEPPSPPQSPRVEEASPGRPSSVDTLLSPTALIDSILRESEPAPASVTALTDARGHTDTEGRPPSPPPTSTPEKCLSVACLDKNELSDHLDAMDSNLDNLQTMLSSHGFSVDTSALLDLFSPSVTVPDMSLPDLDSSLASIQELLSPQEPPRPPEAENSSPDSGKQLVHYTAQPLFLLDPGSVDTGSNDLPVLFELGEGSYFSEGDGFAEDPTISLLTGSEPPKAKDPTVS
# In short: as §1
# [4] = target: T2, SPIC (Homo sapiens, UniProt Q8N5J4 1-248); settings: protein: recombinant; tags: N-terminal GST; dsDNA, one strand shown
# T2 sequence: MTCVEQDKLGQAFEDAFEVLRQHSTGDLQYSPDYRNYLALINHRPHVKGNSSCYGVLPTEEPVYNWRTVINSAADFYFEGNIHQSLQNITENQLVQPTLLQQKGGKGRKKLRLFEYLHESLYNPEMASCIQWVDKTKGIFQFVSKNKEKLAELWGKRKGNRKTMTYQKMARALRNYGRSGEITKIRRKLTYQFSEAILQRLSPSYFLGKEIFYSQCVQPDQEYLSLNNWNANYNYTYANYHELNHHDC
# In short: as §1
# [5] = target: ELF4 (Homo sapiens, UniProt Q99607 1-663); settings: protein: recombinant; tags: N-terminal GST; dsDNA, one strand shown
# Chain of ELF4 (Q99607 whole entry): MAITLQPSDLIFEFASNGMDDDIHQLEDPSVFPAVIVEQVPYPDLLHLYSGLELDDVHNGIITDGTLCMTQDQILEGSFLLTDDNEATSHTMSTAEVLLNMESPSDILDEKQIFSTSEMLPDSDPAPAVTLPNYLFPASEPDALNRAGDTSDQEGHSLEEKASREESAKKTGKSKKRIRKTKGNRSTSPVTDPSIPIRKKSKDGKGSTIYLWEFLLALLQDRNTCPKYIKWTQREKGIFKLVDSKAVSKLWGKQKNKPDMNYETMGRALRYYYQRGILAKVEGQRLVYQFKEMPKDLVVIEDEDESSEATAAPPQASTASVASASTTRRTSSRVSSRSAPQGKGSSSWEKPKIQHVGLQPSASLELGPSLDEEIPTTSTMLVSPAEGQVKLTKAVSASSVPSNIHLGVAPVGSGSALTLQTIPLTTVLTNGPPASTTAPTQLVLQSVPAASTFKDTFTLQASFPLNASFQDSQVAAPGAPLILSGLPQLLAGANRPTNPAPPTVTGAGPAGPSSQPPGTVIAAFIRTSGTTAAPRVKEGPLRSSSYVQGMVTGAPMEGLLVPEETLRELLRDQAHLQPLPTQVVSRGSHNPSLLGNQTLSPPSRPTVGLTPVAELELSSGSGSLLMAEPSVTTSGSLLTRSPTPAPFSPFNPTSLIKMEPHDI
# In short: as §1
# [6] = target: T3, ELK4 (Homo sapiens, UniProt P28324-2 1-405); settings: protein: recombinant; tags: N-terminal GST; dsDNA, one strand shown
# T3 sequence: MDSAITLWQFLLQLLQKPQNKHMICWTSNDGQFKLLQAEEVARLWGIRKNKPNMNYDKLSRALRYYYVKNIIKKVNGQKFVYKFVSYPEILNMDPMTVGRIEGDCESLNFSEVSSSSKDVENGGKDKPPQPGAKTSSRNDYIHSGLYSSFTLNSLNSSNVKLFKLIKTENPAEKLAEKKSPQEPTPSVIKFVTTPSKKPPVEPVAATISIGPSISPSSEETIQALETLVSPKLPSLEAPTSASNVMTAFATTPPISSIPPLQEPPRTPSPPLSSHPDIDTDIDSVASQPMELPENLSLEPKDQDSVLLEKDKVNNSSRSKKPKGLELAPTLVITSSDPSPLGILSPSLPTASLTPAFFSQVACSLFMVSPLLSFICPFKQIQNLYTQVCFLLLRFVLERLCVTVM
# In short: as §1
# [7] = target: T4, ETV2 (Homo sapiens, UniProt O00321 1-342); settings: protein: recombinant; tags: N-terminal GST; dsDNA, one strand shown
# T4 sequence: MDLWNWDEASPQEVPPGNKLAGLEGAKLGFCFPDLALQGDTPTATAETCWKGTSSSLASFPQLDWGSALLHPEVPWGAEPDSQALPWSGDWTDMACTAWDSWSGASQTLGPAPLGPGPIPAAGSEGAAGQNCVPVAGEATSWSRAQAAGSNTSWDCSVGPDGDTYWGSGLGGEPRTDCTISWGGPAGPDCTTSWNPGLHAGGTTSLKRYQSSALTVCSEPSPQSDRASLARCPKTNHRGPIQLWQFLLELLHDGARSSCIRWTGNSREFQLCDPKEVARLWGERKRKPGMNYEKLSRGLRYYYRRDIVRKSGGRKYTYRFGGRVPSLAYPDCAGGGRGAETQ
# In short: as §1
# [8] = target: T5, ELF3 (Homo sapiens, UniProt P78545 1-371); settings: protein: recombinant; tags: N-terminal GST; dsDNA, one strand shown
# T5 sequence: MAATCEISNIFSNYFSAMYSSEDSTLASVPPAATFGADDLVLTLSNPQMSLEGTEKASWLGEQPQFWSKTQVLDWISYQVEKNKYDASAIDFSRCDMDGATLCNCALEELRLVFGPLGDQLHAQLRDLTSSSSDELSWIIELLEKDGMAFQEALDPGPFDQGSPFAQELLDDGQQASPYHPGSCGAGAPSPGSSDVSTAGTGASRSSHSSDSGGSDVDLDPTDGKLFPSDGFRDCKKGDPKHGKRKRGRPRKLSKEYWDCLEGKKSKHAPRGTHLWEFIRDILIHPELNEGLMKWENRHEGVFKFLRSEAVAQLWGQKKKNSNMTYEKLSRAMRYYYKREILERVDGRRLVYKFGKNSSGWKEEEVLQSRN
# In short: as §1
# [9] = target: CRX (Homo sapiens, UniProt O43186 1-299); settings: protein: recombinant; tags: N-terminal GST; dsDNA, one strand shown
# Chain of CRX (O43186 whole entry): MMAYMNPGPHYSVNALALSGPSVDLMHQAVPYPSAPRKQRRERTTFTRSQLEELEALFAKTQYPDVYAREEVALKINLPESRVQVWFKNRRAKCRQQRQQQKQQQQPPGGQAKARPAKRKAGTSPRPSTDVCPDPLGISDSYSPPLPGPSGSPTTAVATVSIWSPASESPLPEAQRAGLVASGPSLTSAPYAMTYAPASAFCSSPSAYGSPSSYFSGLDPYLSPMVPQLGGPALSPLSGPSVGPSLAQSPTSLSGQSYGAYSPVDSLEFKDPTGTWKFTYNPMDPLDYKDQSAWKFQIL
# In short: as §1
# [10] = target: ETV1 (Homo sapiens, UniProt P50549 1-477); settings: protein: recombinant; tags: N-terminal GST; dsDNA, one strand shown
# Chain of ETV1 (P50549 whole entry): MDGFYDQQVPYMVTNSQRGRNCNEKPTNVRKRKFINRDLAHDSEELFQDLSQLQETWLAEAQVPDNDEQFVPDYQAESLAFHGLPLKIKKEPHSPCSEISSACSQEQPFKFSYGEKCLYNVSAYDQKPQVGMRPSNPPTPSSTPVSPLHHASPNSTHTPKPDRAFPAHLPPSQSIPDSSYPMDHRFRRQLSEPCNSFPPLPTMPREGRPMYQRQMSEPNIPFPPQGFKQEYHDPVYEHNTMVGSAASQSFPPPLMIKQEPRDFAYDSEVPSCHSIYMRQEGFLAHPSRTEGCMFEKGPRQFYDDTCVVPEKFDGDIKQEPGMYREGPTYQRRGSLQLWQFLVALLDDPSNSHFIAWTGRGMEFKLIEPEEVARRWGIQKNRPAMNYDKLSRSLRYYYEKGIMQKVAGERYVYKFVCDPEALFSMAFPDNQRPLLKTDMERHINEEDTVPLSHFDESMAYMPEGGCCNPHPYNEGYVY
# In short: as §1
# [11] = target: T6, ERF (Homo sapiens, UniProt P50548 1-548); settings: protein: recombinant; tags: N-terminal GST; dsDNA, one strand shown
# T6 sequence: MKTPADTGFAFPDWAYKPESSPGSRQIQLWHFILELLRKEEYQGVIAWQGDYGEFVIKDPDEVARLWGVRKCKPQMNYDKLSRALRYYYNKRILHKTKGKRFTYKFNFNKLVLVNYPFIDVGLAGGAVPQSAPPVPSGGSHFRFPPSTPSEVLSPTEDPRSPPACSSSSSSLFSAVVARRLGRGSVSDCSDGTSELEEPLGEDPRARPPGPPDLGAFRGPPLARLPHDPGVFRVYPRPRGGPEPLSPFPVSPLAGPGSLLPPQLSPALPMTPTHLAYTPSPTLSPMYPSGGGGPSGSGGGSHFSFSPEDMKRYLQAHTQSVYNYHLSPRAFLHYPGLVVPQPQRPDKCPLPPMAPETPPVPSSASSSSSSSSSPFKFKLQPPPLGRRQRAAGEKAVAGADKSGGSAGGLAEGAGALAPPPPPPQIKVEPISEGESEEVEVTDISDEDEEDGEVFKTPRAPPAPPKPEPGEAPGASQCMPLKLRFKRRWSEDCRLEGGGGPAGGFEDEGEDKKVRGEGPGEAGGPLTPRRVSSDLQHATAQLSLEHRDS
# In short: as §1
# [12] = target: T7, ETV3L (Homo sapiens, UniProt Q6ZN32 1-361); settings: protein: recombinant; tags: N-terminal GST; dsDNA, one strand shown
# T7 sequence: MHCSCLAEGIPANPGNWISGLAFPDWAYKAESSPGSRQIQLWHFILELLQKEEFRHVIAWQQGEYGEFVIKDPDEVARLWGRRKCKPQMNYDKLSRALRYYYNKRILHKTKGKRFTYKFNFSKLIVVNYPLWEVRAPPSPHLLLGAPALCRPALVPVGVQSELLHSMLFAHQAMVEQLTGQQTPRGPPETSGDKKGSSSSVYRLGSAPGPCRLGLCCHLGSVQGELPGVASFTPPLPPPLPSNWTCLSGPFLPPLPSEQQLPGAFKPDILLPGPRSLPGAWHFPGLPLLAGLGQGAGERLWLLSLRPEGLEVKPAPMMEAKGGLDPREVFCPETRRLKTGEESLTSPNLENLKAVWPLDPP
# In short: as §1
# [13] = target: T8, ETS2 (Homo sapiens, UniProt P15036 1-469); settings: protein: recombinant; tags: N-terminal GST; dsDNA, one strand shown
# T8 sequence: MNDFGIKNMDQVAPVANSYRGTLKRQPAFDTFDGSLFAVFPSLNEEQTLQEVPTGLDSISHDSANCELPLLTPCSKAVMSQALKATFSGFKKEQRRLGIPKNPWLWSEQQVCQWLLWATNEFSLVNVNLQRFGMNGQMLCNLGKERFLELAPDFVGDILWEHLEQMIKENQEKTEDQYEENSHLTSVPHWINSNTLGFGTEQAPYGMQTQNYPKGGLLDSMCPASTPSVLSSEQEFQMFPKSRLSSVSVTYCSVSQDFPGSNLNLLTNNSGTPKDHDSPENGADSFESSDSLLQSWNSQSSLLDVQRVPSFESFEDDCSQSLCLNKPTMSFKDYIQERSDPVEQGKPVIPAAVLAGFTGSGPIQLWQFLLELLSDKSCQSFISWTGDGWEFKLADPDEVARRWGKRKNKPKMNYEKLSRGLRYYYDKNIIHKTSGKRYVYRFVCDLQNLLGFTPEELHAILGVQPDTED
# In short: as §1
# [14] = target: T9, SPDEF (Homo sapiens, UniProt O95238 1-335); settings: protein: recombinant; tags: N-terminal GST; dsDNA, one strand shown
# T9 sequence: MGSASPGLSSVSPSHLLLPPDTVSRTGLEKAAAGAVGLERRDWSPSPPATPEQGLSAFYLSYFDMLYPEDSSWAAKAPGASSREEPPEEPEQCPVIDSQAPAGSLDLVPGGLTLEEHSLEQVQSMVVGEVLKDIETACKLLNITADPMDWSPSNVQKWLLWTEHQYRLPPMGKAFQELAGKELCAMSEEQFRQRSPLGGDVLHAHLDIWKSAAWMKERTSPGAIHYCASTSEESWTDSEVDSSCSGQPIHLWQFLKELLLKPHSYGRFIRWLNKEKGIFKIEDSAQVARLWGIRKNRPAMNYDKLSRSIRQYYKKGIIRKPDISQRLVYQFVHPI
# In short: as §1
# [15] = target: T10, ETV7 (Homo sapiens, UniProt Q9Y603 1-341); settings: protein: recombinant; tags: N-terminal GST; dsDNA, one strand shown
# T10 sequence: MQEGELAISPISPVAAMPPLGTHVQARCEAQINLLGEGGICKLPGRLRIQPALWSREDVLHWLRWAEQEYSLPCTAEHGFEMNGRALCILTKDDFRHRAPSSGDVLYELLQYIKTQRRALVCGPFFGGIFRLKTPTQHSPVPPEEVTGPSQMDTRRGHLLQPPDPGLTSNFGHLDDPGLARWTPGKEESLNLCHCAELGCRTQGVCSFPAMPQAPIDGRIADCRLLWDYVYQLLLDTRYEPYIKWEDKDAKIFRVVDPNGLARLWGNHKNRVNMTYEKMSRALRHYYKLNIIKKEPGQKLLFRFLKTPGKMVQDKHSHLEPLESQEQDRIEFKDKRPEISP
# In short: as §1
# [16] = target: T11, ELF5 (Homo sapiens, UniProt Q9UKW6-2 1-255); settings: protein: recombinant; tags: N-terminal GST; dsDNA, one strand shown
# T11 sequence: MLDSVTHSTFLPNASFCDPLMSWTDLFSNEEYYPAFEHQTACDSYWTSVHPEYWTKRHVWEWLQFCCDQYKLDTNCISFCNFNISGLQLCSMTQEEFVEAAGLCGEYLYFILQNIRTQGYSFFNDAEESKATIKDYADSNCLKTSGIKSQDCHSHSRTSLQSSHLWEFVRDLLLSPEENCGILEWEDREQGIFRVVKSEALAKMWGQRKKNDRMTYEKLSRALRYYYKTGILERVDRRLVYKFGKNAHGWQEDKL
# In short: as §1
# [17] = target: T12, ETV3 (Homo sapiens, UniProt P41162-2 1-143); settings: protein: recombinant; tags: N-terminal GST; dsDNA, one strand shown
# T12 sequence: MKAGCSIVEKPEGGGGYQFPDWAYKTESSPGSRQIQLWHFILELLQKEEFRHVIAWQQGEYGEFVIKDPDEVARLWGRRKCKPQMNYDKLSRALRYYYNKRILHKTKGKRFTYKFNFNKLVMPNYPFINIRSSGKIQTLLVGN
# In short: as §1
# [18] = target: ETV6 (Homo sapiens, UniProt P41212 1-452); settings: protein: recombinant; tags: N-terminal GST; dsDNA, one strand shown
# Chain of ETV6 (P41212 whole entry): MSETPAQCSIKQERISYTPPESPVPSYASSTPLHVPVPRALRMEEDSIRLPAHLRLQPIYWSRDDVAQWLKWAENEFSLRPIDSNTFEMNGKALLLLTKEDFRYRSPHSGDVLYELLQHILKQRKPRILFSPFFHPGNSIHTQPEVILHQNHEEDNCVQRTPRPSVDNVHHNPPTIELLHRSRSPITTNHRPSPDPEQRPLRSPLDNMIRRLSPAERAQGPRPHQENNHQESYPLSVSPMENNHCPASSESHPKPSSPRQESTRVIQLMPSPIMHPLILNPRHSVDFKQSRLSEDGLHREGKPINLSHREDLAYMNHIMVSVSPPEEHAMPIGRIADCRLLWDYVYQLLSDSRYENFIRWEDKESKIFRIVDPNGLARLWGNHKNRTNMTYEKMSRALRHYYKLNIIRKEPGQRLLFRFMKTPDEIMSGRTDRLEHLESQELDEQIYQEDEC
# In short: as §1
sequence,measurement,setting,value
TTGACT,binding signal,[1],"1.15 fold enrichment (6-mer frequency, TF over GST control)"
same,binding signal,[2],"1.13 fold enrichment (6-mer frequency, TF over GST control)"
same,binding signal,[3],"1.12 fold enrichment (6-mer frequency, TF over GST control)"
same,binding signal,[4],"1.15 fold enrichment (6-mer frequency, TF over GST control)"
same,binding signal,[5],"1.21 fold enrichment (6-mer frequency, TF over GST control)"
same,binding signal,[6],"1.3 fold enrichment (6-mer frequency, TF over GST control)"
same,binding signal,[7],"1.27 fold enrichment (6-mer frequency, TF over GST control)"
same,binding signal,[8],"1.15 fold enrichment (6-mer frequency, TF over GST control)"
same,binding signal,[9],"1.09 fold enrichment (6-mer frequency, TF over GST control)"
same,binding signal,[10],"1.18 fold enrichment (6-mer frequency, TF over GST control)"
same,binding signal,[11],"1.18 fold enrichment (6-mer frequency, TF over GST control)"
same,binding signal,[12],"1.09 fold enrichment (6-mer frequency, TF over GST control)"
same,binding signal,[13],"1.14 fold enrichment (6-mer frequency, TF over GST control)"
same,binding signal,[14],"1.15 fold enrichment (6-mer frequency, TF over GST control)"
same,binding signal,[15],"1.22 fold enrichment (6-mer frequency, TF over GST control)"
same,binding signal,[16],"1.08 fold enrichment (6-mer frequency, TF over GST control)"
same,binding signal,[17],"1.15 fold enrichment (6-mer frequency, TF over GST control)"
same,binding signal,[18],"1.24 fold enrichment (6-mer frequency, TF over GST control)"

# Reference: paper PMC7862700, “An all-to-all approach to the identification of sequence-specific readers for epigenetic DNA modifications on cytosine”
